Out of some 340,000 compounds screened, about 6,200 (1.8%) were called active. Not shown: some 10% with an inconclusive outcome. The call rests on the fitted dose curve; in most records, active means well fitted activation curve with a large enough effect; inconclusive means small, poorly fitted or top-dose-only effect; inactive means no such curve, though single readings can be large or run the other way. The sample as a whole holds a higher share of actives than the screen did.
Assay: A quantitative high throughput screen for small molecules that induce DNA re-replication in SW480 colon adenocarcinoma cells. Further: nearly all actives have a fitted effect of over 55% in size. On re-replication activation: % of control where 0% means no effect.
Settings: Hoechst DNA content imaging, 48 h; series mostly up to 46.1 µM; re-replication activation: at the top concentration
Outline: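 Hoechst fluorescence of nuclei (405 nm excitation, 500-530 nm emission) measured by plate-scanning imager after 48 hr compound exposure at 37 C; re-replication scored as increased number of nuclei with elevated intensity.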
Potency means the concentration at half of the fitted maximal effect.

re-replication activation, inactive:
CC(=O)CSc1nc(CCc2ccccc2)c(C#N)c(=O)[nH]1 4.33% [at 1.84 µM]
Cc1cc([N+](=O)[O-])c(=O)[nH]c1C -0.856%
Cc1c(Cl)cnc(NC(=O)COC(=O)C2CCCC2)c1Cl -5.78%
O=C(CCCCCCCC(=O)N1CCCCC1)N1CCCCC1 -6.64%
Cc1c[n+]([O-])ccc1[N+](=O)[O-] 13.5%
COc1cc(/C=N/NC(=O)CNC(=O)c2ccncc2)ccc1OC(C)=O 3.75%
COc1ccc2c(C(=O)c3ccc(C)cc3)n(CCC(N)=O)[n+]([O-])c2c1 1.41%
COc1ccc(C(=O)COC(=O)CN2C(=O)C3CC=CCC3C2=O)c(OC)c1 (stereo not drawn) 2.53%
CC1CCCCC1NC(=O)COc1ccc(C#N)cc1 (stereo not drawn) 13.5%
Cc1ccc(S(=O)(=O)c2nnn3c2nc(N2CCN(c4ccccn4)CC2)c2ccccc23)cc1 2.5%
O=c1[nH]c2c(c(=O)n1-c1ccccc1)CCO2 -5.03%
CCCn1nc(NS(=O)(=O)c2ccc(F)cc2)c2cc3ccccc3nc21 -3.49%
CC(CN1CCC(n2nccc2NC(=O)C2CCCC2)CC1)c1ccccc1 (stereo not drawn) -4.86%
Cc1ccc(CNC(=O)COC(=O)C2CCC2)cc1 -1.38%
CC(=O)c1cccc(-c2ccc(CN3C(CC(C)C)C(=O)N(Cc4cn(CC5CCCCC5)nn4)CCS3(=O)=O)cc2)c1 (stereo not drawn) -0.514%
NS(=O)(=O)c1ccc(CCNc2nc(C(F)(F)F)nc3ccccc23)cc1 -3.72%
O=C1COc2ccc(C(=O)CSc3ccc(Br)cc3)cc2N1 1.01%
Cc1ccc(S(=O)(=O)Nc2ccc(F)c(S(=O)(=O)N3CCOCC3)c2)cc1 2.24%
O=C1N[C@@H](c2ccccc2)COC(=O)[C@H](Cc2ccc(F)cc2)C/C=C\C[C@@H]1CC(=O)N(CCO)Cc1ccccc1 -12.5%
CN(CC(=O)O)C(=O)c1ccccc1 -2.02%
Cc1cccn2c(=O)c3cc(C#N)c(=O)n(CCCN4CCOCC4)c3nc12 -24.6%
COc1ccccc1C(=O)CSc1cccc[n+]1[O-] -6.96%
O=C(c1ccccc1)N1N=C(c2ccccc2O)CC1c1ccc(Br)cc1 (stereo not drawn) -5.14%
COc1ccc(Cn2c(=S)[nH]c3cc(C(=O)NCCCN4CCOCC4)ccc3c2=O)cc1 -8.9%
CCc1ccc(NC(=O)Cn2nnc(C(=O)NCc3ccc(OC)cc3)c2N)cc1 -17.6%
COCCN(C(=O)CSCc1ccc(C)cc1)c1c(N)n(CC(C)C)c(=O)[nH]c1=O -13.4%
Cc1cc(C)nc(N2CCC(C(=O)Nc3ccc4c(c3)OCCO4)CC2)n1 8.19%
Cc1cccc(C)c1NC(=O)C(c1ccccc1)N1CC(=O)Nc2ccccc21 (stereo not drawn) 0.667%
S=C(Nc1ccccc1)Nc1ccc2ccccc2c1 0.33%
Cc1ccc(NC(=O)c2c(NC(=O)CCC(=O)O)sc3c2CCCCC3)cc1 -11.6%
CN(C)C(CNC(=O)c1cc2ccccc2o1)c1ccccc1 (stereo not drawn) -0.173%
CCOC(=O)c1ccccc1NS(=O)(=O)c1c(C)nc2sccn2c1=O -10.1%
COCC(=O)N=Nc1c(O)[nH]c2ccccc12 -7.74%
O=C(c1cccc(S(=O)(=O)N2CCCCCC2)c1)N1CCN(Cc2ccccc2)CC1 -17.1%
CCOC(=O)c1ccc(NC(=O)c2cccnc2)cc1 -8.89%
CC(=O)c1c(OCC(=O)N(C)C2CCCCC2)ccc2c(C)cc(=O)oc12 -0.36%
CCOc1cc(C=NNC(=O)CCCC(=O)NN=Cc2ccc(O)c(OCC)c2)ccc1O -6.49%
COC1C(CO)OC(n2cnc3c(=S)nc(N)[nH]c32)C1O (stereo not drawn) -3.09%
C=CC(COCc1ccccc1)N(CC(=O)OC)S(=O)(=O)c1cc(Br)ccc1OC (stereo not drawn) 4.23% [at 9.22 µM]
O=C(CCNC(=O)c1ccccc1)Nc1nc2ccccc2s1 4.07%
O=C(COC(=O)c1ccccc1O)NCc1ccco1 -9.2%
Cc1cnc(NC(=O)CSc2nnc(-c3ccc(Cl)cc3Cl)n2N)s1 -3.24%
NC(=S)NN=C1CCCC(C(F)(F)F)C1 (stereo not drawn) 1.54%
Cn1c(N)c(C(=O)COC(=O)c2ccc3ccccc3c2)c(=O)n(C)c1=O -2.62%
O=C1NC(=O)C(CCc2ccccc2)(c2ccccc2)N1 (stereo not drawn) 2.24%
COc1ccc(OCCNC(=O)c2cc(C3CC3)nc3c2cnn3C(C)C)cc1 -6.37%
Cc1cc(C(=O)COc2ccc(Br)cc2F)c(C)n1C1CC1 -11.4%
CN(C)/C=C/C(=O)c1cnc2sccn2c1=O -1.67%
O=C(N[C@H]1C/C=C\C(c2ccc(F)cc2)N(Cc2ccccc2)C(=O)C1)OCC1c2ccccc2-c2ccccc21 (stereo partly drawn) 5.83%

Potency, active:
COc1ccc(/C=C(\C#N)c2c[nH]c3ccccc23)cc1 18.4 µM
Cc1ccc(-n2[nH]c(C)c(/C=N/N3C(=O)c4cccc5cccc(c45)C3=O)c2=O)cc1 16.4 µM
CCN1CCN(c2cc3nc(C)n(Cc4ccccc4)c(=O)c3cc2NC(=O)c2ccccc2F)CC1 8.2 µM
Cc1ccc2nc3c(cc(C(=O)NCCc4ccccc4)c(=N)n3CC3CCCO3)c(=O)n2c1 (stereo not drawn) 11.6 µM
CN(NC(=O)c1ccccc1F)c1nc(C(F)(F)F)nc2ccccc12 0.517 µM
COc1ccccc1NC1=NC(c2ccc(Cl)cc2)N=C(N)N1 (stereo not drawn) 20.6 µM
Oc1ccc(N=Cc2sc3ccccc3c2Cl)cc1 9.2 µM
Oc1ccccc1C1=NN(c2ccccc2)C(c2ccccc2)C1 (stereo not drawn) 8.2 µM
Cc1cccc(NC(=O)c2ccc([N+](=O)[O-])o2)c1 3.66 µM
Cc1ccc(S(=O)(=O)N(CC(=O)Nc2cccc([N+](=O)[O-])c2)Cc2ccc(Cl)cc2)cc1 8.2 µM
CC(C)(C)n1cnnc1Sc1ccc([N+](=O)[O-])cn1 18.4 µM
O=C(NCCC1CCCCN1S(=O)(=O)c1cccs1)C(=O)Nc1ccc(F)cc1F (stereo not drawn) 11.2 µM
COC(=O)c1cc(N2CCNCC2)nc2ccccc12 10.3 µM
Cc1cc(N/N=C\c2ccc(Br)cc2)nc(-n2nc(C)cc2C)n1 8.2 µM

From PubChem BioAssay AID624297 (National Center for Advancing Translational Sciences (NCATS), 2012)
